Measurements taken from the supplement of paper PMC11417369.
± gives the standard deviation of the averaged measurements. Over roughly 25,000 sequences, “ln(normalized median fluorescence intensity)” has its median near 7.9; the highest 2% begin near 11. Many of the other results were omitted from the sample, so the highest values are more common in it than they were.

What follows are sequences tested on PfAP2-I AP2 domain 3 (GST-tagged) (assay: gcPBM binding intensity (ln(normalized median fluorescence intensity)); higher = stronger DNA binding).
In short: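 The highest Masliner-normalised natural-log median intensity across replicate spots of either probe orientation is reported as binding intensity. GST-tagged P. falciparum DNA-binding domains expressed in E. coli were applied for 1 h to an Agilent 4 × 180k array of primer-extended double-stranded 36-bp intergenic genomic probes plus negative controls, and bound protein was detected with Alexa488 anti-GST antibody and scanned at 488 nm.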
With “GAAAAAATAAAATAAAGTACATAACTATAATAAAAA [XGTACX_site4807]” the “gcPBM binding intensity (ln)” value was 7.9 ± 0.34.
With TGCAATTTAATATGAGTGCATATATTGAGAAAATAC the “gcPBM binding intensity (ln)” value was 10.04 ± 0.035.
In the case of “ATTTGATAGACACATGCACACATGCAATACTTTATT [CACACA_site5633]”, the “gcPBM binding intensity (ln)” value is reported as 8.81 ± 0.77.
“AAAAAAAAAAAAAAAAAAAGAAAAGAAAATAGGGTT [GTGCAC_negctrl_site421]” was tested, and the “gcPBM binding intensity (ln)” value was 8.96 ± 0.22.
With TTAAAATAGATATTAGTGCAAAAAAAAAAAAATAAA the “gcPBM binding intensity (ln)” value was 10.7 ± 0.23.
With TTCGCCCTAAATAGAGTGCATTATATATATTAATAT the “gcPBM binding intensity (ln)” value was 11.4 ± 0.58.
In the case of “ATGGATTTTACCATAGCACACATATATGAATATTTT [CACACA_site8535]”, the “gcPBM binding intensity (ln)” value is reported as 7.96 ± 0.54.
With “AAAATATAATATAATGCACACATAAAAAAAAAAAAA [CACACA_site7989]” the “gcPBM binding intensity (ln)” value was 11.1 ± 0.49.
In the case of “TTTATAAAAAGCATAACACACACATGTCAATATATA [CACACA_site8286]”, the “gcPBM binding intensity (ln)” value is reported as 7.71 ± 0.52.
“TAATAATATAAATATGCACACAAATTATTACCCAAA [CACACA_site8805]” was tested, and the “gcPBM binding intensity (ln)” value was 8.97 ± 0.47.
“AAAATTTAATATAATGCACACATAAAAAAAAATTCA [CACACA_site8640]” was tested, and the “gcPBM binding intensity (ln)” value was 10.9 ± 0.92.
With “TAAATATTTTTAGATGCATGCAATAATTACCCAAAG [TGCATGCA_site636]” the “gcPBM binding intensity (ln)” value was 8.15 ± 0.78.
“AATCTAATATAATGCACACATAAAAAAAAAATCAAA [CACACA_site2714]” was tested, and the “gcPBM binding intensity (ln)” value was 10.7 ± 0.74.
In the case of “TTACAAAAATGTGGTTGTACACAAACAAAAAAAATA [XGTACX_site8506]”, the “gcPBM binding intensity (ln)” value is reported as 8.35 ± 0.29.
For “TAATCATAAAAAAATACACACATATAAAATATAGAT [CACACA_site7020]”, the “gcPBM binding intensity (ln)” value was 7.51 ± 0.63.
“TTTTGTTACTTTTATGTGCACTTATAAAACGAACTA [GTGCAC_site9551]” was tested, and the “gcPBM binding intensity (ln)” value was 11.3 ± 0.085.
With “GTTTCCTTAATATTCACACACATATATATAATATAT [CACACA_site1856]” the “gcPBM binding intensity (ln)” value was 8.22 ± 0.54.
In the case of “AATTTTTTTCTCCAAGTGCATTAGAACATTAACGTA [GTGCAC_site9413]”, the “gcPBM binding intensity (ln)” value is reported as 10.9 ± 0.53.
In the case of TTAAAAGTAAGCAAAGTGCATATAACAAAAGTAAAG, the “gcPBM binding intensity (ln)” value is reported as 10.01 ± 0.092.
For TATATATATATATATGTGCACATTTTATTAAAATGT, the “gcPBM binding intensity (ln)” value was 9.87 ± 0.15.
For “AAAATATAATATAATGCACACATAAAAAAAAAATCA [CACACA_site7922]”, the “gcPBM binding intensity (ln)” value was 10.8 ± 0.64.
CATGAATATTTTAATGTGCACATTTATCATTATATG was tested, and the “gcPBM binding intensity (ln)” value was 9.5 ± 0.21.
AGGGAAAAAAAAAAAGTGCATTTGTATTAAATGAAT was tested, and the “gcPBM binding intensity (ln)” value was 9.9 ± 0.028.
“AAATATATATAAAACTCACACATTATCTTATAACCA [CACACA_site5268]” was tested, and the “gcPBM binding intensity (ln)” value was 7.83 ± 0.23.
“CACATACACATACAAACACACATTATGTATATATAT [CACACA_site1599]” was tested, and the “gcPBM binding intensity (ln)” value was 8.16 ± 0.84.
For “TTTTTTTTTTTTTTGTGTACATATAATGCACATTAT [XGTACX_site6505]”, the “gcPBM binding intensity (ln)” value was 11.1 ± 0.93.
In the case of “ATAAAACGTACAATGGTGCATATAAATAATATATAT [GTGCAC_site9960]”, the “gcPBM binding intensity (ln)” value is reported as 11 ± 0.52.
With “ATATATAAATATATTTGTACATATAATATGTATTAT [XGTACX_site8820]” the “gcPBM binding intensity (ln)” value was 7.75 ± 0.47.
For “AAAAAAAAAAAACACACACACACACCCAAATATATA [CACACA_site150]”, the “gcPBM binding intensity (ln)” value was 7.91 ± 0.2.
With GTTTATATGTTCATAGTGCATATATGTTGATTTATT the “gcPBM binding intensity (ln)” value was 10.2 ± 0.33.
With “GCTCATATGACAACAACACACAAAAAAATAAAATGA [CACACA_site714]” the “gcPBM binding intensity (ln)” value was 7.8 ± 0.69.
“TATATATATATATTCACACATAAAAATAAAATAAAA [CACACA_site4774]” was tested, and the “gcPBM binding intensity (ln)” value was 9.2 ± 0.13.
“TTTATACAAACAACTTTATATTAATGTTTAACGGAG [GTGCAC_negctrl_site396]” was tested, and the “gcPBM binding intensity (ln)” value was 7.6 ± 0.42.
In the case of “TTTTATATTTTATGCACACTTATAAGAAATATGTAC [CACACA_site3040]”, the “gcPBM binding intensity (ln)” value is reported as 10.5 ± 0.52.
For “TTTATGTATTTTTATGCACACATGCGTGGCTTATAT [CACACA_site4374]”, the “gcPBM binding intensity (ln)” value was 10.79 ± 0.064.
“TTTAGCACAAACAAAAAAAAAATAGAAAAAAATATA [CACACA_negctrl_site1772]” was tested, and the “gcPBM binding intensity (ln)” value was 7.59 ± 0.61.
For “ATTATTATAGATATAACACACATAATTACATACTTA [CACACA_site6837]”, the “gcPBM binding intensity (ln)” value was 7.97 ± 0.14.
“AAGTAATTTGTTGACACACACACACGCATACCTATA [CACACA_site7140]” was tested, and the “gcPBM binding intensity (ln)” value was 8.07 ± 0.65.
In the case of “ATCGTGTTAAATGTTGTGCACATATAAATTACAAAA [GTGCAC_site9822]”, the “gcPBM binding intensity (ln)” value is reported as 10.605 ± 0.007.
For “AAAGAAATTATTTGTTGTACATATGTTATTTTTTTT [XGTACX_site7570]”, the “gcPBM binding intensity (ln)” value was 7.75 ± 0.25.
In the case of “TATAAATACATACGTACACACAAATATTAAAATATA [CACACA_site5129]”, the “gcPBM binding intensity (ln)” value is reported as 7.905 ± 0.007.
“AAAGATATAAATTACTGTACTAATGAAATTGGTAAA [XGTACX_site3582]” was tested, and the “gcPBM binding intensity (ln)” value was 7.67 ± 0.28.
“GCATATATGGATATATAGGTATATATAAATGCAATA [GTGCAC_negctrl_site24]” was tested, and the “gcPBM binding intensity (ln)” value was 7.82 ± 0.71.
With TTATTTTTGTTCATAGTGCATAGAATTTATACATAT the “gcPBM binding intensity (ln)” value was 9.91 ± 0.33.
For “CAAGCACAGAAACACACACACACACCGACACAGACA [CACACA_site4359]”, the “gcPBM binding intensity (ln)” value was 8.11 ± 0.24.
In the case of “TAATAAATCAAATGCACACACACAAAAAAAAAAAAA [CACACA_site161]”, the “gcPBM binding intensity (ln)” value is reported as 9.24 ± 0.38.
With “AATAGCTAGCTGTGCACACAAACATATTTTCCAAAT [CACACA_site880]” the “gcPBM binding intensity (ln)” value was 9.55 ± 0.16.
With “CACAAAATAAATTAAACACACAACATCATAGATGTA [CACACA_site4619]” the “gcPBM binding intensity (ln)” value was 7.21 ± 0.54.
With “CAAATAGCTAGCTGTGCACACAAACATATTTTCCAA [CACACA_site879]” the “gcPBM binding intensity (ln)” value was 9.66 ± 0.23.
For “AATATAATATAATGCACACATAAACAAAAAAAAAAT [CACACA_site1304]”, the “gcPBM binding intensity (ln)” value was 10.9 ± 0.96.
In the case of “TATAATTTATTAAGGGGTACATATATTTCATGATAA [XGTACX_site5141]”, the “gcPBM binding intensity (ln)” value is reported as 7.88 ± 0.37.
For “ATTATATACAAATAAAGTACATAAACAAATTCAGAA [XGTACX_site1187]”, the “gcPBM binding intensity (ln)” value was 7.77 ± 0.47.
With “TGAATTTAGATATATACACACAAAAGTATATACAAT [CACACA_site2804]” the “gcPBM binding intensity (ln)” value was 7.53 ± 0.54.
In the case of TTTAATTATTAAATGGTGCACTTGAAATATAAAAAT, the “gcPBM binding intensity (ln)” value is reported as 11 ± 0.45.
“AATAAAAAAAAATGCACACATATATATATATATATA [CACACA_site2421]” was tested, and the “gcPBM binding intensity (ln)” value was 9.67 ± 0.52.
In the case of GGGATATTTTAAAGGGTGCATATTATTAAAATAATG, the “gcPBM binding intensity (ln)” value is reported as 10.7 ± 0.51.
With “TTTGAAATAAATAATGCACACTCTACATATATACGT [CACACA_site2244]” the “gcPBM binding intensity (ln)” value was 11.1 ± 0.61.
For “ACCCTATTTATATATACACACACATATATAAATAAA [CACACA_site8980]”, the “gcPBM binding intensity (ln)” value was 8.24 ± 0.36.
For “AAAAAAAAAAAAAATATACACACTAATATATTTTTT [CACACA_site815]”, the “gcPBM binding intensity (ln)” value was 7.98 ± 0.54.
With “CTTAAATTAATTTGGGTGCATATATTTGTACACATT [GTGCAC_site9948]” the “gcPBM binding intensity (ln)” value was 10.8 ± 0.53.
For ACATATAAATATTGTGTGCACACACATAATATATAT, the “gcPBM binding intensity (ln)” value was 10.2 ± 0.18.
